Experimental data: PubChem BioAssay (NCI)
About 79,000 compounds went through this panel and 15% of them were active in at least one assay; those are over-represented in the sample as a whole. Values without a mark were called inactive. No stated cut-off is given here; in the data, active means growth inhibition above about 70%; inactive means the rest.

Test: NCI Yeast Anticancer Drug Screen. Data for the sgs1 mgt1 strain (AID 161);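 further: 0% = growth of cultures given vehicle only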
Conditions: S. cerevisiae sgs1 mgt1 strain, at 50.0 µM, hits give high values
In short: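 Genetically altered yeast, compound exposure, growth inhibition relative to vehicle.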
With `CCC1(CCO)C(=O)NC(=O)NC1=O` the growth inhibition was -0.4%. In the case of `O=C(Cc1ccc2c(c1)OCO2)c1cn(C(=O)Cc2ccc3c(c2)OCO3)c2ccccc12`, the growth inhibition is reported as 5.4%. In the case of `c1ccc([As](c2ccccc2)c2ccccc2)cc1`, the growth inhibition is reported as -7.9%. `COc1cc2c(cc1OC)-c1c3c(cc4c1[C@H](C2)N(C)CC4)OCO3` showed a growth inhibition of -19.8%. Work on `CS(=N)(=O)CCC(N)P(=O)(O)O` (stereo unspecified) yielded a growth inhibition of 6.85%. Compound `NCC(=O)c1ccc(O)c(O)c1` has a growth inhibition of -4.35%. Work on `CC([Se])=Nc1ccc(Br)cc1` yielded a growth inhibition of -0.2%. `CC(=O)C1CCC2C3CCC4CC(O)CCC4(C)C3CCC12C` (stereo unspecified) showed a growth inhibition of 16.8%.

Test: NCI Yeast Anticancer Drug Screen. Data for the cln2 rad14 strain (AID 165);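 further: 0% = growth equal to vehicle treated cultures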
Conditions: S. cerevisiae cln2 rad14 strain, at 50.0 µM, hits give high values
In short: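 cln2 rad14 yeast strain; compound exposure; growth inhibition read vs vehicle controls.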
`O=Cc1ccccc1.[C-]#[O+].[C-]#[O+].[C-]#[O+].[Cr]` showed a growth inhibition of -19.1%. With `CCCCOCCOC(=O)CCl` the growth inhibition was -14.8%. `N#Cc1ccccn1` showed a growth inhibition of -6.95%. Compound `O=[As](O)(O)CC(Br)CBr` (stereo unspecified) has a growth inhibition of -7.3%. `C1CCC(N([P-]P([P-]N(C2CCCCC2)C2CCCCC2)N(C2CCCCC2)C2CCCCC2)C2CCCCC2)CC1.[C-]#[O+].[C-]#[O+].[C-]#[O+].[C-]#[O+].[C-]#[O+].[C-]#[O+].[Fe].[Fe]` (stereo unspecified) showed a growth inhibition of -8.1%. For `CC1CN1C(=O)NCCCCCCNC(=O)N1CC1C` (stereo unspecified), the growth inhibition was -38.7%. `CN(C)[C@@H]1C(=O)C(C(N)=O)=C(O)[C@@]2(O)C(=O)C3=C(O)c4c(O)ccc(Cl)c4[C@@](C)(O)[C@H]3C[C@@H]12` gave a growth inhibition of -6.6%. In the case of `C[Si](C)(C)[C@@]1([Se]c2ccccc2)CC[C@@H]1C(=O)c1ccccc1`, the growth inhibition is reported as -18.2%.
